Records with an inconclusive call do not appear. Entries that show only a call come without a potency. The source made the active and inactive calls. The call rests on the fitted dose curve; in most records, active means well fitted cell-killing curve with a large enough effect in the repeat runs; inconclusive means weak or mixed curves, or effect the other way; inactive means no such curve, though single readings can be large or run the other way.
Assay: qHTS assay to identify small molecule agonists of the farnesoid-X-receptor (FXR) signaling pathway - cell viability counter screen (AID 743218); further: nearly all actives have a fitted effect of over 45% in size
Settings: FXR-bla HEK293T viability, CellTiter-Glo luminescence, 16 h; series mostly up to 62.6 µM
Source text: U.S. Tox21 Program National Center for Advancing Translational Sciences [NCATS] NIH Chemical Genomics Center [NCGC] U.S. Environmental Protection Agency [EPA] National Institutes of Environmental Health Sciences [NIEHS] National Toxicology Program [NTP] U.S. Food and Drug Administration [FDA] Tox21 Assay Overview: The farnesoid-X-receptor (FXR), a nuclear hormone receptor, is highly expressed in liver, intestine, kidney and adrenal cortex. Natural ligands of FXR are the bile acids (Cholic acid, Chenodeoxy cholic acid etc). FXR is an important regulator of diverse metabolic pathways, including the bile acid homeostasis, lipid and glucose metabolisms. FXR regulates the expression of target genes by binding either as a monomer or as a heterodimer with the retinoid X receptor (RXR). Numerous studies have reported that FXR exerts protective function during cholestasis, diabetes, liver regeneration, and cancer. To identify compounds that activate FXR signaling, GeneBLAzer FXR-UAS-bla HEK 293T cell line (Invitrogen, Carlsbad, CA) containing a beta-lactamase reporter gene under the control of a UAS response element was used to screen the Tox21 10K compound library. The cytotoxicity of the Tox21 compound library against the FXR-bla cell line was tested in parallel by measuring the cell viability using CellTiter-Glo assay in the same wells.
Tox21 Assay Protocol Summary: FXR-bla cells were dispensed at 5000 cells/5uL/well in 1536-well black wall/clear bottom plates using a Multidrop Combi (Thermo Fisher Scientific, Waltham, MA) dispenser. After the assay plates were incubated at 37 C and 5% CO2 for 5 h, 23 nL of compounds dissolved in DMSO, positive controls or DMSO only was transferred to the assay plate by a Pintool station (Kalypsys, San Diego, CA). The assay plates were incubated at 37C for 16 h. After 1 uL of LiveBLAzerTM B/G FRET substrate was added using a Bioraptr Flying Reagent Dispenser (FRD) workstation (Beckman Coulter, Indianapolis, IN), the plates were incubated at room temperature for 2 h, and fluorescence intensity was measured by an Envision plate reader (PerkinElmer, Shelton, CT). For cell viability readout that measures cytotoxicity, 4uL/well of CellTiter-Glo reagent was added into the assay plates using a Bioraptr FRD. After 30 min incubation at room temperature, the luminescence intensity in the plates was measured using a ViewLux plate reader (PerkinElmer).

SMILES	Potency
CCCCN(CCCCO)N=O	inactive
COC(=O)c1ccccc1S(=O)(=O)NC(=O)N(C)c1nc(C)nc(OC)n1	inactive
COc1cc(OC)nc(NC(=O)NS(=O)(=O)c2ncccc2C(=O)N(C)C)n1	inactive
ClC(Cl)Br	inactive
N#CCBr	inactive
CC1CCCCC1NC(=O)Nc1ccccc1 (stereo not given)	inactive
CCOP(=O)(OCC)OP(=O)(OCC)OCC	inactive
CSc1nc(N=[N+]=[N-])nc(NC(C)C)n1	inactive
O=c1oc2ccccc2c(O)c1C1CCCc2ccccc21 (stereo not given)	inactive
CN/C(=N\[N+](=O)[O-])NCC1CCOC1 (stereo not given)	inactive
Oc1c(Cl)cccc1Cl	inactive
CCCCc1c(C)nc(NCC)[nH]c1=O	inactive
O=C(O)c1ccc2[nH]cc(CCCCN3CC=C(c4ccccc4)CC3)c2c1	inactive
COP(N)(=S)Oc1ccccc1C(=O)OC(C)C (stereo not given)	inactive
OC(c1ccccc1)(c1ccccc1)C1CCNCC1	inactive
CC(=O)Nc1cc([As](=O)(O)O)ccc1O	inactive
CCCSP(=S)(OCC)Oc1ccc(Cl)cc1Cl (stereo not given)	inactive
CNC(=O)Oc1c(C(C)(C)C)cc(C)cc1C(C)(C)C	inactive
[As]#[In]	inactive
CN1CCN(C(=O)O[C@H]2c3nccnc3C(=O)N2c2ccc(Cl)cn2)CC1	inactive

SMILES	Potency
COP(=S)(OC)Oc1c(Cl)cc(C)cc1Cl	inactive
CCCCC(=O)Cl	inactive
C[C@]12CC[C@H]3[C@@H](CCC4=CC(=O)CC[C@@]43C)[C@@H]1CC[C@@H]2C(=O)O	inactive
CCS(=O)(=O)C(C)(C)S(=O)(=O)CC	inactive
CC1=C(C(=O)O)N2C(=O)[C@@H](N)[C@H]2SC1	inactive
CCOP(=S)(Oc1cnc(C(C)(C)C)nc1)OC(C)C (stereo not given)	inactive
CN(N=O)C(N)=O	inactive
Nc1n[nH]c(N)n1	inactive
COC(=O)c1ccccc1S(=O)(=O)NC(=O)Nc1nc(C)cc(C)n1	inactive
CC1CN1P(=O)(N1CC1C)N1CC1C (stereo not given)	inactive
CC1(C(=O)Nc2ccc(O)c(Cl)c2Cl)CCCCC1	inactive
CCOC(=O)N(C)C(=O)CSP(=S)(OCC)OCC	inactive
CCOP(=S)(OCC)Oc1nc(Cl)n(C(C)C)n1	inactive
O=C(Oc1ccc(Br)cc1)N1CCN2CCC1CC2	inactive
OCCSCSCCO	inactive
Cc1ncc2n1-c1ccc(Cl)cc1C(c1ccccc1F)=NC2	inactive
COc1cccc2c1cc([N+](=O)[O-])c1c(C(=O)O)cc3c(c12)OCO3	inactive
O=C1OC(c2ccc(O)c(S(=O)(=O)O)c2)(c2ccc(O)c(S(=O)(=O)O)c2)c2c(Br)c(Br)c(Br)c(Br)c21	inactive
CNC(=O)Oc1ccccc1C1OCCO1	inactive
C[N+](C)=CCl	inactive
